eIF4H inh: inhibitors of RNA binding by human eIF4H | Q15056 | eIF4H fluorescence polarization binding assay | inhibition, % at 35 µM | 290,000 compounds, 0.94% hits | AID 2012;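 further: calls also rest on retests at 20 µM and on dose response follow-up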
MLLE-PAM2 inh: blocks PAM2 peptide binding to the PABP1 MLLE domain | inhibition, % at 20 µM | GST-MLLE / FITC-PAM2 fluorescence polarization | 360,000 compounds, 0.36% hits | AID 588489; in the data active means inhibition above about 35%, passing the limit was not always enough;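 further: plate controls were DMSO wells with GST-MLLE for no effect and wells lacking GST-MLLE protein for full effect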
eIF4E 4G PPI: blocks eIF4E binding to eIF4G. TR-FRET eIF4E-eIF4GI(517-606) binding, 2 h. inhibition, % at 21.7 µM. 220,000 compounds, 0.37% hits;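 active means inhibition above about 30%, limit read from the data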;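 further: 0% = full FRET control wells and 100% = background wells lacking eIF4GI fragment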
PERK inhibitor: inhibitors of human PERK kinase. CHO PERK-DD fusion, SEAP luminescence translation reporter. inhibition, % at 5.6 µM. 220,000 compounds, 0.17% hits;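 active means inhibition above the mean inhibition of all tested compounds plus 3 SD, set separately per screening campaign, cut at about 2.9% in these data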;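 further: PERK kinase domain activated by AP20187 dimerizer at 100 nM; 0% = DMSO with dimerizer and 100% = rapamycin at 8.4 µM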
PABP polyA inh: blocks human PABP binding to poly(A) RNA | fluorescence polarization | inhibition, % at 35 µM | P11940 | 290,000 compounds, 1% hits;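 further: calls also rest on retests at 20 µM and on dose response follow-up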
Active calls of the source: *; u = inconclusive; x = not tested or not shown; + = active, no number; [ ] = another dose, or the depositor's remark. In the library only some 1.6% were active in any assay of this set; here they are far more common. Unless noted, how the calls were made is not given here.

SMILES	eIF4H inh	MLLE-PAM2 inh	eIF4E 4G PPI	PERK inhibitor	PABP polyA inh
Cc1noc(C)c1S(=O)(=O)N1CCC(C(=O)N2CCN(c3ccc(Cl)cc3)CC2)CC1	0	-6	-3	-2	-2
N#Cc1c(=O)c2nc(NCc3ccccc3)ncc2n2ccccc12	84*	10	-6	1	54*
CC1CCc2c(sc(NC(=O)CCC(=O)O)c2C(=O)NC2CC2)C1 (stereo not drawn)	-8	40*	x	x	9
Cc1cc(C)nc(SCC(=O)O)n1	-2	10	-4	1	-6
C#CCSc1nc2sc3c(c2c(=O)n1C)CCC3	63*	-8	x	x	38*
C=CCn1c(-c2cccc(OC)c2)n[nH]c1=S	2.5*	-20	2	2	82*
S=c1nc(-c2sccc2OCc2ccc(Cl)cc2Cl)[nH][nH]1	9	37*	0	-1	34
Fc1ccc(NCc2cccnc2)cc1F	u	48*	-5	-1	u
CCCCCc1c(O)nc(SCCN(CC)CC)[nH]c1=O	+	6	-5	0	76*
O=C(O)CCC(C(=O)O)n1c(O)c(C2=c3ccccc3=NC2=O)sc1=S (stereo not drawn)	-3	40*	-8	0	25
CNC(=S)N=Nc1c(O)[nH]c2ccccc12	1	29	-4	1	-8
COc1cccc(NC(=O)CSc2nnc(-c3ccco3)c(-c3ccco3)n2)c1	83*	26	x	x	44*
O=c1[nH]c2cc3c(cc2cc1CN(Cc1nnnn1CC1CCCO1)C1CCCC1)OCO3 (stereo not drawn)	76	64*	2	1	65*
O=C(NC(=S)Nc1ccc(Oc2ccccc2)cc1)c1ccc(Cl)cc1	-1	41*	10	0	5
COC(=O)Nc1ccc(Oc2ccccc2)cc1	-4	8	0	1	-8
O=c1oc2ccc(Cl)cc2nc1/C=C(\O)c1ccco1	3	-78	-1	0	21
COc1cccc(NC(=S)Nc2cc(C)cc(C)n2)c1	-4	45*	-4	-2	1
CN1CCN(c2cc(N3CCN(C(=O)c4ccco4)CC3)c3c4c(onc24)-c2ccccc2C3=O)CC1	93*	-99	x	x	86*
Cn1cnc([N+](=O)[O-])c1S(=O)(=O)Oc1cccc2ccccc12	x	20	x	x	x
CCOc1ccc2c(c1)-c1c(ssc1=S)C(C)(C)N2C(=O)CSC1=NCCS1	1	46*	10	0	1
Cc1cccc(N=C2N=C(N)c3ccccc32)c1	-6	-12	0	1	-7
O=C(COC(=O)c1cccc(NS(=O)(=O)c2ccc(F)c(F)c2)c1)NC(=O)NC1CCCC1	85	-4	-1	0	6.1*
O=C(CSc1n[nH]c(-c2ccco2)n1)Nc1ccc(F)cc1	-16	-5	x	x	-8
c1ccc2c(c1)ncn2-c1ccc(-c2ccnc(-c3ccncc3)n2)cc1	-25	-5	-28	1	-26
COc1ccc(Cl)cc1CN1CCN(c2nc(C)cc(C)c2C#N)CC1	46*	2	-9	0	73*
SMILES	eIF4H inh	MLLE-PAM2 inh	eIF4E 4G PPI	PERK inhibitor	PABP polyA inh
CCN1C(=O)[C@H]2[C@@H](c3ccc(SC4CCCCC4)cc3)N3CCCC[C@@]3(C(=O)OC)[C@H]2C1=O	x	4	x	x	x
O=C(C1=C(O)C(=O)N(CCOCCO)C1c1cccs1)c1cccs1 (stereo not drawn)	-3	2	0	0	1
Cc1ccc2[nH]c3c(c2c1)CN(C)CC3	8	0	-1	1	1
c1coc(-c2nc3ccccc3nc2-c2ccco2)c1	102*	32	x	1	85*
COc1ccc(C(=O)O/N=C(\C)c2cnccn2)cc1	-4	6	3	1	-10
O=C(NC1CCCC1)c1ccc2nc[nH]c2c1	1	1	1	1	2
CC(=O)Oc1ccc(C(=O)Nc2cccc3c2CCCC3)cc1	-1	-4	x	x	4
Cc1c(Cl)cccc1NS(=O)(=O)c1ccc2c(c1)C1C=CCC1C(c1ccc(C(=O)O)cc1)N2 (stereo not drawn)	88	-11	50*	1	83
COc1ccc2c(c1)CCN1C2CCN2C(=O)CCC21 (stereo not drawn)	73*	58*	-4	-1	46*
Cc1cc(C)nc(N/N=C/c2ccccc2OCc2ccccc2)n1	82	-7	0	0	+
CCOC(=O)CN1C(=O)S/C(=C/c2cc(C)n(C)c2C)C1=O	x	10	x	0	x
C/C(=N\O)c1cc(Cl)ccc1O	-2	3	92*	2	4
CC(=O)Nc1ccc(SCCN2CC[C@@H](C(C)(C)C)CCC2=O)cc1	x	41*	x	x	x
O=C(c1ccccc1C(=O)N1CCN(c2ccccc2)CC1)N1CCN(c2ccccc2)CC1	127*	86	7	-1	118*
COc1ccc2cc(C#N)c(NC(C)C)nc2c1	-7	6	6	1	-8
Cc1c(CCC(=O)O)c(=O)oc2c(C)c3occ(-c4ccc(Br)cc4)c3cc12	72*	-14	x	x	80*
CC1(N2CCCCC2)C(=O)c2ccccc2C1=O	+	10	0	1	50*
COc1ccc(CN2C(=O)c3cccnc3C2=O)cc1S(=O)(=O)N1CC(C)CC(C)C1 (stereo not drawn)	-11	-10	x	x	4
Cc1cc(O)c(/C=N/OCc2ccc(Cl)cc2Cl)c(=O)o1	-10	-4	76*	0	-2
O=[N+]([O-])c1ccc(NN=Cc2cccc3ccccc23)cc1	x	-118	x	x	x
O=C(NC(=S)NNC(=O)c1ccccc1O)c1cccs1	11	14	x	x	-1
CC1OC(Oc2c(-c3cc(O)c(O)c(O)c3)oc3cc(O)cc(O)c3c2=O)C(O)C(O)C1O (stereo not drawn)	37	-18	-2	2	23
CC1(C)OC(C(=O)NC2CCCCC2)C(C(=O)NC2CCCCC2)O1 (stereo not drawn)	1	-7	2	0	-11
CCOC(=O)C1CCN(C(=O)NS(=O)(=O)c2ccc(C)cc2)CC1	3.0*	3	-2	0	55*
Cc1ccccc1C(=O)N=c1c(C#N)cc2c(=O)n3cccc(C)c3nc2n1Cc1ccco1	42	x	-3	0	53
SMILES	eIF4H inh	MLLE-PAM2 inh	eIF4E 4G PPI	PERK inhibitor	PABP polyA inh
Cc1cc(C)n2c(SC/C(O)=C(\C#N)c3nc4ccccc4[nH]3)nnc2n1	80*	-23	9	0	51*
CC(Cc1ccccc1)C(=O)NCc1ccncc1 (stereo not drawn)	6	5	0	2	5
CCCS(=O)(=O)N1CCN=C1SCc1cccnc1	1	40*	15	1	-3
NC(=O)COC(=O)c1cccc(S(=O)(=O)N2CCCCC2)c1	-10	2	1	-1	-7
O=C(CSc1ncccn1)c1ccccc1Br	0	24	0	0	-3
O=c1cc2oc3cc(O)c(O)cc3c(-c3ccccc3[N+](=O)[O-])c-2cc1O	50*	-11	x	x	34*
N#Cc1c(SCC(=O)Nc2nc3ccccc3s2)sc2c(O)cc(=O)[nH]c12	x	-3	x	x	x
CCOc1ccc(C=Nc2cccc3ncccc23)cc1	u	2	2	1	-19
